“And” between values parts separate entries of the source, which are not always exact repeats. Equal values may be shown once. Results filed as inconclusive are left out. The source made the active and inactive calls.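 How the source made its calls, unless noted: active means normalized viability below 100% at a tested concentration; inactive means the rest.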
Assays:
[1] = stimulators of nuclear beta-catenin in C2C12, primary screen, imaging, WNT3A-conditioned medium, mouse C2C12, NPC library (AID 1117326; in the data active means nuclear beta-catenin stimulation mostly above about 4.2%, no sharp cut-off; inactive means mostly below about 10%); details: stronger effect = higher value
[2] = stimulators of insulin release from INS-1E, primary screen, cell-based, 5 mM glucose, NPC library (AID 1117329;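 active means compound raises insulin release from rat beta cells at 5 mM glucose, no numeric limit stated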); details: rat INS-1E insulin secretion, at 10 µM, stronger effect = higher value
[3] = growth inhibition of GSK3B-pretreated HCT116 cells – cell-based, CellTiter-Glo, 0.2 to 20 µM (AID 1117336;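 active means compounds lowering colon cancer cell viability after pretreatment blocking the GSK3B kinase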); details: HCT116 viability after GSK3B inhibitor, at 20 µM, stronger effect = higher value
[4] = inhibition of endothelial tube formation, primary screen, imaging, VEGF stimulated, CD31 staining, tube area, NPC library (AID 1117340;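 active means compound that reduces growth-factor-driven endothelial tube area in a mixed cell culture, no cutoff stated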); details: VEGF-stimulated ADSC/ECFC co-culture, at 10 µM, stronger effect = higher value
[5] = glucagon-like peptide 1 release enhancers, primary assay, NCI-H716 cell line, NPC library (AID 1117341;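 active means compound raises GLP1 secretion from the human gut endocrine cells, with no numeric limit stated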); details: NCI-H716 cells, at 10 µM, stronger effect = higher value
[6] = HCT116 colon cancer cell growth inhibition, primary screen, CellTiter-Glo luminescence, NPC library (AID 1117342;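 active means compounds that lower survival of HCT116 colon cancer cells in the luminescence readout, no numeric limit stated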); details: at 20 µM (top of the series)
[7] = CellTiter-Glo luminescent readout of SW480 viability loss, NPC library primary (AID 1117343;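 active means compounds that lower viability of the colon cancer cells in the luminescence readout, with no numeric limit stated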); details: CellTiter-Glo luminescence; at 20 µM (top of the series) unless noted
[8] = decreased DLD-1 cellular survival, CellTiter-Glo luminescent readout, NPC compound collection, primary HTS (AID 1117346;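 active means compounds that lower survival of DLD-1 colon cancer cells in the luminescence readout, no cutoff given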); details: DLD-1 viability, CellTiter-Glo luminescence; at 20 µM (top of the series)
[9] = growth inhibition of DIPG glioma cells, dose response, cell-based, SU-DIPG-IV, MIPE4.0, CellTiter-Glo, qHTS (AID 1347063; cut-off not given, nearly all actives have AC50 up to about 30 µM;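 further: compound exposure lasted 48 hours before the viability readout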); details: SU-DIPG-IV viability, CellTiter-Glo ATP luminescence
[10] = viability loss in pontine glioma line – cell-based, SU-DIPG-XXV, MIPE5.0, CellTiter-Glo, qHTS, dose response (AID 1347065; cut-off not given, nearly all actives have AC50 up to about 26 µM;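 further: cells exposed to compound for 48 hours before ATP readout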); details: CellTiter-Glo ATP luminescence
[11] = SU-DIPG-VI glioma cell viability, MIPE4.0 library, CellTiter-Glo luminescence, qHTS (AID 1347066; cut-off not given, nearly all actives have AC50 up to about 30 µM;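 further: cells exposed to compound for 48 hours before readout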); details: CellTiter-Glo ATP luminescence
[12] = SU-DIPG-XXV glioma cell viability, MIPE5.0 library, qHTS (AID 1347068; cut-off not given, nearly all actives have IC50 up to about 30 µM)
[13] = sensitizers of A549 cells to miR-34 induction, primary screen, imaging, A549 dox-inducible miR-34, nuclei and caspase counts (AID 1347080;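 active means compounds whose cell count with miR-34 switched on is under 0.7 times the count with it off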); details: A549 miR-34 inducible, Hoechst nuclei count, 48 h
[14] = survival rescue of mitochondrial mutant cells in low glucose, primary screen, MELAS cybrids, Rieske KO mouse fibroblasts, CellTiter-Glo (AID 1508586;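 active means mean z-score across replicates of 1.96 or higher in either the MELAS or the Rieske mutant cell line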;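 further: z relative to plate mean and SD of compound and empty wells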)
[15] = viability rescue of complex I mutant cybrids, primary screen, cell-based, galactose medium, ATP luminescence (AID 1645843;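 active means z-score of at least 1.8 in each of two replicates, scored against plate mean and spread of sample wells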;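 further: positive z means more ATP and so rescue of galactose-driven cybrid death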); details: complex I mutant cybrid cells, 72 h, stronger effect = higher value
[16] = growth inhibition of DIPG glioma cells, dose response, cell-based, JHH-DIPG-1, MIPE4.0, CellTiter-Glo, qHTS (AID 1347062; cut-off not given, nearly all actives have AC50 up to about 27 µM;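 on AC50: cells exposed to compound for two days before readout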); details: JHH-DIPG-1 viability, CellTiter-Glo ATP luminescence
[17] = ovarian cancer cell viability with rucaparib, profiling panel, oncology-focused library, rucaparib conditional (AID 1508598); details: patient-derived ovarian cancer cells, CellTiter-Glo viability, 144 h, stronger effect = lower value
[18] = stronger effect = lower value, cell number ratio, induced over uninduced
[19] = measured here: relative caspase fold change +Dox/-Dox
[20] = measured here: total cells with miR-34 induction, stronger effect = lower value
[21] = measured here: total cells without miR-34 induction
[22] = MELAS cybrid survival, CellTiter-Glo 48 h, stronger effect = higher value
[23] = Rieske KO mouse fibroblast survival, CellTiter-Glo 72 h

CC(C)(C)C(=O)OCOP(=O)(COCCn1cnc2c(N)ncnc21)OCOC(=O)C(C)(C)C
0.795 and 0.351: z-score [14, 23]
active: nuclear beta-catenin stimulation ([1]; at 10 µM) 79.6% | viability decrease [3] 95.4% | tube area decrease [4] 100% | inhibition of viability [6] 73.3% | viability decrease (inhibition) [7] 95.4% | viability decrease (inhibition) [8] 78.5% | AC50 [9] 7.43 µM | AC50 [10] 20.9 µM | AC50 [11] 16.6 µM
5980 and 5100: cell count [13, 20]
72.7%: nuclear beta-catenin stimulation ([1]; stimulation, at 2 µM)
inactive: insulin secretion stimulation [2] 3.5% | GLP1 secretion stimulation [5] 2.8% | outcome [12] | fold change [13, 18] 0.906 and 0.857 | z-score [14, 22] -0.539 and -0.165 | z-score [15] -0.625
6600 and 5960: cell count [13, 21]
0.703 and 1.46: fold change [13, 19]

CN(C)[C@@H](CCOc1cccc2ccccc12)c1ccccc1
inactive: nuclear beta-catenin stimulation ([1]; at 10 µM) 0.1% | insulin secretion stimulation [2] 9.9% | tube area decrease [4] 20.5% | GLP1 secretion stimulation [5] 6%
-0.4%: nuclear beta-catenin stimulation ([1]; stimulation, at 2 µM)
active: viability decrease [3] 89.7% | inhibition of viability [6] 91.5% | viability decrease (inhibition) [7] 103% | viability decrease (inhibition) [8] 67% | AC50 [16] 20.9 µM | AC50 [9] 23.5 µM

CCCCCCCCCCCCCCCCNc1ccc(C(=O)O)cc1
active: viability decrease [3] 68.9% | tube area decrease [4] 109% | viability decrease (inhibition) [7] 72.6% | viability decrease (inhibition) [8] 61.9%
1.2%: nuclear beta-catenin stimulation ([1]; stimulation, at 2 µM)
inactive: nuclear beta-catenin stimulation ([1]; at 10 µM) 11.3% | insulin secretion stimulation [2] 4.2% | GLP1 secretion stimulation [5] -2.9% | inhibition of viability [6] 45% | fold change [13, 18] 0.865
0.501: fold change [13, 19]
4330: cell count [13, 20]
5010: cell count [13, 21]

COc1nc(N)nc2c1ncn2[C@@H]1O[C@H](CO)[C@@H](O)[C@@H]1O
active: viability ([17]; at 0.00488 µM, OCI-C5x cells, without rucaparib) 98% | viability ([17]; at 0.00488 µM, OCI-P5x cells, without rucaparib) 97.2% | viability ([17]; at 0.0195 µM, OCI-C5x cells, without rucaparib) 96.1% | viability ([17]; at 0.0195 µM, OCI-P5x cells, with rucaparib 20 µM, 100% = cells with rucaparib alone) 94% | viability ([17]; at 0.0781 µM, OCI-C5x cells, without rucaparib) 99.7% | viability ([17]; at 0.0781 µM, OCI-P5x cells, with rucaparib 20 µM, 100% = cells with rucaparib alone) 94.2% | viability ([17]; at 0.313 µM, OCI-C5x cells, without rucaparib) 90.4% | viability ([17]; at 0.313 µM, OCI-P5x cells, with rucaparib 20 µM, 100% = cells with rucaparib alone) 98% | viability ([17]; at 0.313 µM, OCI-P5x cells, without rucaparib) 97% | viability ([17]; at 1.25 µM, OCI-C5x cells, without rucaparib) 83.3% | viability ([17]; at 1.25 µM, OCI-P5x cells, with rucaparib 20 µM, 100% = cells with rucaparib alone) 90.5% | viability ([17]; at 1.25 µM, OCI-P5x cells, without rucaparib) 90.1% | viability ([17]; at 5 µM, OCI-C5x cells, with rucaparib 10 µM, 100% = cells with rucaparib alone) 92.9% | viability ([17]; at 5 µM, OCI-C5x cells, without rucaparib) 84.3% | viability ([17]; at 5 µM, OCI-P5x cells, with rucaparib 20 µM, 100% = cells with rucaparib alone) 80.3% | viability ([17]; at 5 µM, OCI-P5x cells, without rucaparib) 90%
0.487: z-score [14, 23]
inactive: nuclear beta-catenin stimulation ([1]; at 10 µM) 2.7% | insulin secretion stimulation [2] -1.9% | viability decrease [3] -1.5% | tube area decrease [4] 5.7% | GLP1 secretion stimulation [5] 0.9% | inhibition of viability [6] -1.43% | viability decrease (inhibition) [7] -15.5% | viability decrease (inhibition) [8] -11.9% | outcome [16] | outcome [9] | outcome [11] | z-score [14, 22] 0.551 | viability ([17]; at 0.000305 µM, OCI-C5x cells, with rucaparib 10 µM, 100% = cells with rucaparib alone) 129% | viability ([17]; at 0.000305 µM, OCI-C5x cells, without rucaparib) 109% | viability ([17]; at 0.000305 µM, OCI-P5x cells, with rucaparib 20 µM, 100% = cells with rucaparib alone) 104% | viability ([17]; at 0.000305 µM, OCI-P5x cells, without rucaparib) 107% | viability ([17]; at 0.00122 µM, OCI-C5x cells, with rucaparib 10 µM, 100% = cells with rucaparib alone) 114% | viability ([17]; at 0.00122 µM, OCI-C5x cells, without rucaparib) 106% | viability ([17]; at 0.00122 µM, OCI-P5x cells, with rucaparib 20 µM, 100% = cells with rucaparib alone) 101% | viability ([17]; at 0.00122 µM, OCI-P5x cells, without rucaparib) 105% | viability ([17]; at 0.00488 µM, OCI-C5x cells, with rucaparib 10 µM, 100% = cells with rucaparib alone) 108% | viability ([17]; at 0.00488 µM, OCI-P5x cells, with rucaparib 20 µM, 100% = cells with rucaparib alone) 101% | viability ([17]; at 0.0195 µM, OCI-C5x cells, with rucaparib 10 µM, 100% = cells with rucaparib alone) 112% | viability ([17]; at 0.0195 µM, OCI-P5x cells, without rucaparib) 102% | viability ([17]; at 0.0781 µM, OCI-C5x cells, with rucaparib 10 µM, 100% = cells with rucaparib alone) 113% | viability ([17]; at 0.0781 µM, OCI-P5x cells, without rucaparib) 101% | viability ([17]; at 0.313 µM, OCI-C5x cells, with rucaparib 10 µM, 100% = cells with rucaparib alone) 101% | viability ([17]; at 1.25 µM, OCI-C5x cells, with rucaparib 10 µM, 100% = cells with rucaparib alone) 102%
0.8%: nuclear beta-catenin stimulation ([1]; stimulation, at 2 µM)

Reference: PubChem BioAssay
